The values that follow come from PubChem BioAssay AID493248 (Broad Institute, 2011).

About 1,400 (61%) of roughly 2,300 compounds were called active. About 7% were inconclusive and are not listed. The rule behind the calls is not given here. So high a share suggests a set chosen from earlier hits. The list is a sample of the results. Results with a measured potency or affinity are listed apart.

Chain of FAD-linked sulfhydryl oxidase ALR (Homo sapiens) (P55789 whole entry, looked up): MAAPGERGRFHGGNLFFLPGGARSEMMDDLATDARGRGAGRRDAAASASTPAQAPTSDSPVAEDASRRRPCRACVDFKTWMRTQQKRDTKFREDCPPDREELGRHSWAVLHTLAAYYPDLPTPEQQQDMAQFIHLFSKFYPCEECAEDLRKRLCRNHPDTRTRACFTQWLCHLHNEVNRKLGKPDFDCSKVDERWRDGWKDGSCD

This test concerns the target FAD-linked sulfhydryl oxidase ALR (Homo sapiens) (UniProt P55789). As to the kind of experiment: ALR-catalysed DTT oxidation blockers – biochemical, H2O2 detection, luminescence, cherry-pick, dose response (AID 493248). To be noted: purified ALR, H2O2 HRP-luminol luminescence; at 10 µM (top of the series).
With `COC(=O)c1ccc(CSc2ncnc3c2nnn3-c2ccc(F)cc2)o1`, the activity change, negative = inhibition was -6.9%. As to `COC(=O)c1ccc(CSc2nc3ccc(Cl)cc3[nH]2)o1`, the activity change, negative = inhibition is -47.5%. For the compound `O=C1c2cc(O)c(O)cc2S(=O)(=O)C1c1ccccc1` (stereo unspecified), the activity change, negative = inhibition was -13%. Turning to `COc1ccc(-n2cnnc2SCc2cnc(-c3ccccc3)s2)cc1`, the activity change, negative = inhibition is -99.2%. As for `Cc1nc2ccc(NC(=O)c3ccco3)cc2nc1C`, the activity change, negative = inhibition is -98.9%. `Oc1ccc(C2C[C@H]3CC[C@@H]2C3)cc1O` (stereo partly specified): the activity change, negative = inhibition is 0.253%. Regarding `O=C(O)CCCN1C(=O)/C(=C\C(Cl)=C\c2ccccc2)SC1=S`, the activity change, negative = inhibition is -28.9%. Take `CN(C)c1ccc(N2CC(C)(C)C2=O)cc1`: the activity change, negative = inhibition was determined as 9.24%. In the case of `Cc1cccn2cc(-c3cccc(S(=O)(=O)N4CCCCC4)c3)nc12`, the activity change, negative = inhibition was -98.3%.

As for `Cc1cc(C)c2ccc(N)nc2c1O`, the activity change, negative = inhibition was -14.6%.

With `COc1cc(C)nc(Oc2ccc(/C=N/O)cc2)n1`, the activity change, negative = inhibition was -95.2%.

`CCN1CCN(C(=O)Nc2ccc(Cc3ccc(NC(=O)N4CCN(CC)CC4)cc3)cc2)CC1`: the activity change, negative = inhibition was -18.9%. In the case of `COCc1nnc(NC(=O)c2ccc(S(=O)(=O)N3CCCc4ccccc43)cc2)o1`, the activity change, negative = inhibition was -34.2%. The value for `CCCC(O)(c1ccc(OC)cc1)C(CN(C)C)c1ccccc1` (stereo unspecified) was 4.55%; that for `Nc1ccccc1Nc1c(F)c(F)nc(F)c1Cl` was -37.7%. The value for `Cc1ccc[n+](-c2nc([O-])sc2/C=N/Nc2ccc([N+](=O)[O-])cc2)c1` was -43.9%. The value for `O=C(CNC(=O)c1ccco1)Nc1ccc(N2CCCCCC2)cc1` was -0.183%. `O=C(NCc1ccco1)C1CC(=O)N(c2ccc(O)cc2)C1` (stereo unspecified): the activity change, negative = inhibition is -85.4%.

Consider `O=C(CN1CCN(c2ccc(O)cc2)CC1)Nc1cc(S(=O)(=O)N2CCCC2)ccc1Cl`, for which the activity change, negative = inhibition is -40.9%. The value for `COc1cc(/C=C/c2sc3ccccc3[n+]2CCCS(=O)(=O)[O-])ccc1O` was -105%; that for `Nc1nc(-c2ccc3c(c2)CCCC3)cs1` was -97%.

`COc1ccc2c(c1)c1ncn(CCc3ccccc3)c(=O)c1n2C`: the activity change, negative = inhibition was -0.427%. As to `O=c1[nH]c(=S)[nH]c2sccc12`, the activity change, negative = inhibition is -34.4%. With `Cc1ccc(CNC(=O)c2ccc(CS(=O)Cc3ccccc3Cl)o2)cc1` (stereo unspecified), the activity change, negative = inhibition is -1.87%. Take `O=c1oc2c3c4c(cc2s1)CCCN4CCC3`: the activity change, negative = inhibition was -13.7%. For `Cc1ccc(N2CCN(S(=O)(=O)c3ccc4c(c3)NC(=O)C(C)C(=O)N4)CC2C)cc1` (stereo unspecified) the value was -30.2%.

For the compound `CC(C)n1cc(C(=O)N2CCCC(N3CCN(c4cccc(Cl)c4)CC3)C2)cn1` (stereo unspecified), the activity change, negative = inhibition is -43.2%. For `Cc1cccc(N2CCN(C(=O)Cn3sc4nc(C)cc(C)c4c3=O)CC2C)c1` (stereo unspecified) the value was -57.4%. For `O=c1oc2ccccc2cc1-c1ccc(O)cc1O`, the activity change, negative = inhibition is 371%. The value for `Cc1c(Cl)c(-c2n[nH]c(=S)n2CC(C)C)nn1C` was -54.1%.

For the compound `Cn1cc(Cl)c(-c2n[nH]c(=S)n2-c2ccc(F)cc2)n1`, the activity change, negative = inhibition stood at 18.2%. As for `CC(C)(C)c1ccc(C(=O)Oc2ccccc2CCC(=O)O)cc1`, the activity change, negative = inhibition was -56%. Consider `CC(C)(C)c1ccc(Oc2ccc(N)cn2)cc1`, for which the activity change, negative = inhibition worked out at 49.2%. Turning to `CC1CCN(C(=S)c2ccc(O)cc2)CC1`, the activity change, negative = inhibition is -30%.

Take `CN(C)c1ccc(C(=O)N2CCCC2)cc1`: the activity change, negative = inhibition is -10.3%. In the case of `COc1ccc(-c2n[nH]c(=S)n2Cc2ccco2)cc1`, the activity change, negative = inhibition was -32.4%. `CC1CCCCC1n1c(-c2cccnc2)n[nH]c1=S` (stereo unspecified): the activity change, negative = inhibition was -2.8%. Consider `S=c1[nH]nc(-c2ccco2)n1/N=C/C=C/c1ccccc1`, for which the activity change, negative = inhibition is -45.1%. In the case of `C=CCn1c(-c2sccc2C)n[nH]c1=S`, the activity change, negative = inhibition worked out at 0.591%. Take `N#Cc1ccccc1S(=O)(=O)N1CCN(C(=O)Cc2coc3cc(O)ccc23)CC1`: the activity change, negative = inhibition is -102%. On to `CCN(C=NC1=NN(c2cccc(C(F)(F)F)c2)CC1)CC`, for which the activity change, negative = inhibition was 4.04%.

As to `COC(=O)c1[nH]c2cc(OC)ccc2c1N=CN(C)C`, the activity change, negative = inhibition was -64.5%. As for `CCc1ccc(OC)c(-c2csc(N)n2)c1`, the activity change, negative = inhibition worked out at 3.63%.

For the compound `O=c1oc(-c2ccc(F)cc2)nc2ccsc12`, the activity change, negative = inhibition is -52.7%.

As for `O=C(Nc1ccccc1N1CCCCC1)c1cnccn1`, the activity change, negative = inhibition was -36.5%. Turning to `Cc1ccc(C(=O)C2CCN(CC(=O)Nc3ccc(N(C)C)cc3)CC2)cc1`, the activity change, negative = inhibition was -106%. As to `C=CCn1c(-c2ccc(N)cc2)nc2ccccc21`, the activity change, negative = inhibition is -33.2%. For the compound `C=CCn1c(-c2cc(OC)cc(OC)c2)n[nH]c1=S`, the activity change, negative = inhibition is -54.8%. Take `CCN(C(=O)CN1CCN(c2cccc(Cl)c2)CC1)c1c(N)n(Cc2ccccc2)c(=O)[nH]c1=O`: the activity change, negative = inhibition was -43.8%.

Consider `Cc1nnc(N2CCN(Cc3ccccc3)CC2)[nH]c1=O`, for which the activity change, negative = inhibition was 42.6%. For `CCn1c(=O)c2c3c(sc2n2c(=S)[nH]nc12)CCC3`, the activity change, negative = inhibition was -18.2%. `COc1cc(/C=N\NC(=O)c2ccc(-c3ccccc3)cc2)cc(OC)c1O`: the activity change, negative = inhibition is -59.8%. The value for `COc1cccc(/C=N/NC(=O)CNC(=O)c2ccncc2)c1O` was -31.5%. With `COc1cc2c(ccc3cc(OC)c(OC)c(O)c32)cc1O`, the activity change, negative = inhibition was -112%.

As for `Cc1nc2ccc(-c3ccccc3)cc2o1`, the activity change, negative = inhibition was -7.02%.

For `c1c2c(cc3sc(N4CCCCC4)nc13)OCO2`, the activity change, negative = inhibition was -5.07%.

With `O=C(O)c1[nH]c2ccccc2c1NS(=O)(=O)Cc1ccccc1`, the activity change, negative = inhibition was -42.2%. Consider `C[C@H](NC(=O)c1cc2c(cn1)[nH]c1ccccc12)C(=O)O`, for which the activity change, negative = inhibition was -94.7%. Take `CCCn1cnc2cc(NCc3cccc(OC)c3)ccc21`: the activity change, negative = inhibition stood at 395%. For `Cn1cnc2cc(NCc3ccccc3O)ccc21` the value was 297%. For the compound `Oc1ccc(-c2n[nH]c(=S)n2Cc2ccco2)cc1`, the activity change, negative = inhibition was -29.1%.

On to `COc1ccc(C(=O)N/N=C(\Cc2ncc[nH]2)c2ccccc2)cc1`, for which the activity change, negative = inhibition was -40%. For `Cc1[nH]nc(-c2ccc(O)cc2O)c1Oc1ccccc1` the value was -84.3%; for `COc1ccc(S(=O)(=O)n2nc(OC(=O)c3ccco3)cc2N)cc1`, -55.8%. `O=C1NN(c2ccccc2)C(=O)/C1=C\c1ccccc1`: the activity change, negative = inhibition was -5.6%. For `N/C(=N\N=C\c1ccc(O)cc1)c1nonc1N`, the activity change, negative = inhibition was -84.5%. For the compound `Nc1cc(C(F)(F)F)ccc1C(=O)O`, the activity change, negative = inhibition was determined as 8.42%.

On to `COc1ccccc1N1CC(C(=O)Nc2nnc(SCc3cccnc3)s2)CC1=O` (stereo unspecified), for which the activity change, negative = inhibition is -17.9%. On to `Nc1ccc2nc(-c3cccs3)[nH]c2c1`, for which the activity change, negative = inhibition is -80%.

For `Cc1ccc(-c2nc3cc(N)ccc3o2)c(C)c1`, the activity change, negative = inhibition worked out at 19.5%. As for `Cc1ccc(C)c(-c2nc3cc(N)ccc3o2)c1`, the activity change, negative = inhibition is -81.2%. Take `COC(=O)c1ccc(-c2nc3cc(N)ccc3o2)cc1`: the activity change, negative = inhibition worked out at 72.5%.

As for `COc1ccc(-c2cc(C(F)F)n3ncc(C(=O)n4ccnc4C)c3n2)cc1`, the activity change, negative = inhibition is -48%. Regarding `CCCN1CCC(=O)N([C@H](CSc2ccc(OC)cc2)CC(C)C)CC1`, the activity change, negative = inhibition was determined as 20.7%. For `O=C(O)CCn1c2c(c3ccccc31)CCCC2`, the activity change, negative = inhibition was 5.37%.

Take `Cc1ccc(Nc2nnns2)cc1C`: the activity change, negative = inhibition is -6.48%.

For `Cc1ccc(NCCC(=O)c2cccs2)cc1C`, the activity change, negative = inhibition was -51.1%. For `CN(C)c1ccc(CN(C(=O)c2cc3ccccc3oc2=O)C2CCS(=O)(=O)C2)cc1` (stereo unspecified), the activity change, negative = inhibition was -17.6%. Consider `COc1ccc(NC2CCCN(C(=O)c3ccc(C)nc3)C2)cc1` (stereo unspecified), for which the activity change, negative = inhibition was found to be 289%.

Take `S=c1[nH]nc(-c2ccncc2)n1Cc1ccco1`: the activity change, negative = inhibition was -47.7%.

On to `Cc1cccc(C(=O)N2CCCC(N3CCN(c4ccc(F)cc4)CC3)C2)n1` (stereo unspecified), for which the activity change, negative = inhibition is -66.1%.
